Screening results (PubChem BioAssay)
HCV inh: blocks hepatitis C virus. Huh7.5.1 HCVcc-Cre infection, luciferase reporter, 44 h. Potency, µM (doses to about 41.8 µM), for inactives: at the top dose activity change, negative = inhibition, actives largely listed as inhibitors. 3.4% of 340,000 active. AID 651820; further: potency means the concentration at half of the fitted maximal effect; on the % scale 0 is the no-effect control and ±100 the full control effect
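Antiviral activity was scored by luciferase reporter output from cells infected with HCVcc-Cre (~0.5 moi) in presence of compound, 44 h infection period, cells seeded 1,000/well 4 h prior.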
AMA1 RON2 block: disrupts binding of P. falciparum AMA1 to RON2; AID 720542; AlphaScreen AMA1-biotinylated RON2 peptide binding; Potency, µM (top dose mostly 58.2 µM), inactives show at the highest dose activity change, negative = inhibition, hits mostly inhibitors; 0.2% of 360,000 active;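 further: potency means the concentration at half of the fitted maximal effect; 0% = vehicle wells and -100% = peptide control; nearly all actives have a fitted effect of over 45% in size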
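AMA1 (3D7) with his tag at 25 nM final met compounds first, then biotinylated RON2 peptide at 25 nM; detection used donor plus acceptor beads, 10 µg/mL apiece, read by AlphaScreen after 30 min at room temperature.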
CHX counter: counter-screen hit for Shiga toxin inhibitors, cycloheximide | cell reporter, cycloheximide protein synthesis inhibition counterscreen | max response, % | 12% of 300,000 active | AID 2314; in the data active means max response mostly above about 13%, no sharp cut-off; inactive means mostly below about 14%; further: read at 38.3 µM for the half of the compounds with a filed dose; 0% is about no effect
Pf growth 48h: inhibits P. falciparum growth in the first generation, 48 h | P. falciparum luciferase growth in erythrocytes, 48 h | Potency, µM (series often up to 28.7 µM), for inactives: at the top dose activity change, negative = inhibition, usual class: inhibitors | 5.9% of 310,000 active | AID 504832; further: potency means the concentration at half of the fitted maximal effect; on the % scale 0 is the no-effect control and ±100 the full control effect
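First compound was added to culture medium, then infected red cells at 0.1% parasitemia and 2% hematocrit (final). After incubation at 37 C under 5% CO2, luciferase detection reagent was dispensed and light output recorded.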
Pf growth 96h: P. falciparum growth inhibition at 96 hour, primary screen for plastid delayed-death inhibitors | P. falciparum luciferase reporter growth, 96 h | Potency, µM (top dose mostly 28.7 µM), without a hit: at the top dose activity change, negative = inhibition, usual class: inhibitors | 6.9% of 320,000 active; further: potency means the concentration at half of the fitted maximal effect; on the % scale 0 is the no-effect control and ±100 the full control effect
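Luminescence readout: decreased luciferase signal marks inhibited growth of reporter-expressing P. falciparum in infected red cells (2% hematocrit, 0.05% parasitemia final), exposed to compound two generations (96 h, 37 C, 5% CO2).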
Shiga inhibitor: inhibitors of Shiga toxin in Vero cells; inhibition, % at 38.7 µM; 9.2% of 290,000 active; Vero cells, Shiga toxin protein synthesis inhibition reporter; AID 2315; in the data active means inhibition mostly above about 28%, no sharp cut-off; inactive means mostly below about 43%; further: 0% is about no effect
* = called active by the depositor; i = inactive; u = inconclusive; x = not tested or not shown; [ ] = remark or other dose. In the library only some 21% were active in any assay of this set; here they are far more common. Unless noted, the call rests on the fitted dose curve; in most records, active means well fitted curve in the direction sought with a large enough effect; inconclusive means small, poorly fitted or top-dose-only effect, or another doubt; inactive means no such curve, though single readings can be large; an effect the other way counts as inactive or inconclusive.

SMILES	HCV inh	AMA1 RON2 block	CHX counter	Pf growth 48h	Pf growth 96h	Shiga inhibitor
CC(C)CCOc1ncnc2c1sc1nc3c(cc12)CSC(C)(C)C3	u	-3%	15*	12µM*	u	-7
O=C(O)/C=C/c1ccc(-n2ccnc2)cc1	2%	10%	-2	23%	37%	23
Cc1ccc(CNCCc2ccccc2F)cc1	0%	-4%[11.6 µM]	14*	10%	58%	40
Cc1cc(C)n(-c2ccc(NC(=O)C3CCCCN3C(=O)c3ccoc3C)cc2)n1 (stereo unspecified)	22%	-5%	12	-14%	13%	-3
FC(F)(F)c1ccc2c(c1)nc1n2CCCC1	-16%	16%	22*	u	35%	13
COC(=O)c1ccc2nc(-c3ccc(S(C)(=O)=O)cc3)cn2c1	8%	5%	59*	i	i	85
COc1ccc2ccccc2c1/C=N/NC(=O)c1cccc([N+](=O)[O-])c1	u	4%	3	-9%	4%	3
O=[N+]([O-])c1ccccc1-c1ccc(C(=S)N2CCCCC2)o1	u	25µM*	58*	136%	182%	63*
O=c1cnnc(N/N=C/c2c[nH]c3ccccc23)[nH]1	15%	31%	-2	15%	u	13
CCOC(=O)C1=C(C)N=c2s/c(=C\c3ccc(OCC(=O)O)cc3)c(=O)n2C1c1ccccc1OC (stereo unspecified)	4%	-10%	-1	1µM*	18%	-2
O=C(CC1Nc2ccccc2NC1=O)Nc1ccc2c(c1)OCO2 (stereo unspecified)	-2%	11%	20	40%	-31%	28
Cc1nc([N+](=O)[O-])c(C(=O)OCc2ccccc2)n1C	-2%	14%	10	45%	u	22
COC(=O)c1ccc(Sc2ccc(C)cc2)c(N)c1	6%	28%	57*	53%	30%	57*
CCN(C(=O)COC(=O)c1cccc(NS(=O)(=O)c2ccc(F)c(F)c2)c1)C1CCS(=O)(=O)C1 (stereo unspecified)	x	x	-2	-24%	1%	-5
COc1ccc(NC(=O)/C(C#N)=C/c2ccc(Sc3nncn3C)c([N+](=O)[O-])c2)cc1	13%	0%	1	u	u	-4
CC(=O)c1ccc(NC(=O)C2CCN(S(=O)(=O)c3cccs3)CC2)cc1	-6%	-3%	44*	u	u	44*
COc1cccc(C2=NO[C@@H]3C(=O)N(c4ccc5c(c4)OCCO5)C(=O)[C@H]23)c1OC	7%	7%	66*	54%	5%	109*
COC(=O)c1c(-c2cccnc2)csc1NC(=O)c1ccc2c(c1)OCO2	-20%	-10%	37*	132%	u	70*
Cc1nn(C)c(C)c1CN(C(=O)C1CCC(=O)N(C2CCCCCC2)C1)C(C)C (stereo unspecified)	24%	3%	31*	u	12µM*	43
Cc1cccc(C)c1OC(=O)CN1C(=O)c2ccccc2C1=O	4%	16%	-5	139%	0%	15
COc1ccc(-n2c(C)nc3sc4c(c3c2=O)CCC4)cc1	0%	-19%	2	14%	4.7µM*	-23
COc1cc(/C=N\NC(=O)c2ccccc2F)ccc1Oc1ccc([N+](=O)[O-])cn1	u	9%	16*	-24%	6%	36
Cc1nc([N+](=O)[O-])cn1CC(=O)Nc1ccc(F)c(Cl)c1	5%	10%	3	-4%	u	1
CCCCCCCCCC(=O)Nn1cnc2ccccc2c1=O	10%	12%	-2	29%	u	-7
O=C(Nc1ccccc1)C(=O)Nc1ccc2c(c1)N(C(=O)C1CC1)CCC2	u	8%	x	-31%	-48%	x
SMILES	HCV inh	AMA1 RON2 block	CHX counter	Pf growth 48h	Pf growth 96h	Shiga inhibitor
Cc1ccccc1OC(=O)n1c(=S)oc2cc(Cl)ccc21	0%	45%	16*	21%	x	43
Nc1nc2c(ncn2[C@@H]2O[C@H](CNCc3cnc(N4CCOCC4)s3)[C@@H](O)[C@H]2O)c(=O)[nH]1	x	13%	x	x	x	x
CN(CC(=O)Nc1cccc(F)c1)CC(=O)Nc1cccc(S(=O)(=O)N2CCCCC2)c1	u	15%	x	12µM*	u	x
CC(=O)c1cccc(-c2ccnc3c2CC(C(=O)Nc2cccc(C(F)(F)F)c2)O3)c1 (stereo unspecified)	x	-10%	x	x	x	x
COc1ccc(CCNC(=O)C2=COCCO2)cc1	4%	4%	24*	70%	90%	66*
COc1ccc(N2CCN(CCCN)CC2)cc1	10µM*	-23%	x	x	x	x
CCCCCOc1ccc(CN2CCOCC2)cc1Cl	-6%	-7%	41*	225%	x	102*
COc1ccc2cc3cc(C(=O)NCCCN4CCC(C)CC4)oc3nc2c1	u	14%	43*	u	-31%	128*
CCCCc1ccc(NC(=O)CSc2nc(=O)n(CCN(CC)CC)c3c2CCCC3)cc1	u	-10%	x	12µM*	2.1µM*	x
CCCCCCCCCCCCCCCC(=O)OCC(COC(=O)CCCCCCCCCCCCCCC)OC(=O)CCCCCCCCCCCCCCC	x	x	x	9%	8%	x
CC(=O)Nc1ccc(Cl)c(-c2nc3ncccc3o2)c1	-27%	-10%	3	x	31%	-8
CN1CCc2c(sc3c2C(=O)NC(c2ccco2)N3)C1 (stereo unspecified)	-3%	35%	4	1%	u	-1
COc1ccccc1S(=O)(=O)N[C@@H]1CC[C@@H](CCn2cc(C3CC3)nn2)O[C@@H]1CO	x	7%	x	x	x	x
CCCC(=O)Nc1nc(-c2ccc(OC)cc2)cs1	u	3%	40*	89%	x	138*
CCCCOC(=O)Nc1ccc(S(=O)(=O)Nc2ccc([N+](=O)[O-])cc2)cc1	8%	-4%	5	6%	48%	20
CCc1ccc(NC(=O)c2noc3c2CCC3)cc1	-16%	-19%	25*	x	u	28
Cc1ccc(-n2nc(C)c3c2C(Br)C(C)(C)CC3=O)nc1 (stereo unspecified)	12%	30%	x	x	x	x
Cc1ccc2[nH]cc(CCNC(=O)c3ccc4c(c3)OCO4)c2c1	u	-17%	2	39%	-16%	2
CN(C)C(CNC(=O)c1cc(S(=O)(=O)N(C)Cc2ccccc2)ccc1Cl)c1ccco1 (stereo unspecified)	u	24%	x	u	u	x
